The panel holds about 79,000 compounds, 15% with a hit somewhere; the sample as a whole holds those more often. Values without a mark were called inactive. Activity calls are given as the source filed them. No stated cut-off is given here; in the data, active means growth inhibition above about 70%; inactive means the rest.

One test can be described thus: NCI Yeast Anticancer Drug Screen. Data for the rad50 strain (AID 155).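 Further: 0% = growth of vehicle-only cultures of the same strain.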 The settings on record: S. cerevisiae rad50 strain growth inhibition; at 50.0 µM; hits give high values. In short, it runs like this: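 Compounds were tested on a yeast strain with an engineered DNA damage repair alteration; the reported value is growth inhibition normalised to vehicle treatment.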
As for `CCCc1cc(C(=O)OCC)cc(CCC)c1O`, the growth inhibition was 93.1% (active).
Still for that read-out and setting: the same measure for `CC(C)[N+]([O-])(CCCNc1c2ccccc2nc2cccc([N+](=O)[O-])c12)C(C)C`: 87.6% (active); for `COc1cc2c3c(cccc3c1)C(=O)N(CCN(C)C)C2=O`: 71.6% (active).
The same measure, in the same setting: the result for `NC(=O)NN=C(CS)CS` reads 63.8%; that for `Cc1ccc(NC(=O)/C(Cl)=C(\Cl)C(=O)O)cc1C`, 99.2% (active); that for `CCN(CC)CC[n+]1ccc2c(C)c3[nH]c4ccc(O)cc4c3c(C)c2c1`, 95% (active).
On the same count and under the same terms, the result for `CC(CC(C)(C)[N+](C)(C)C)[N+](C)(C)C` (stereo not drawn) reads 92.8% (active); that for `COc1ccc(OC)c2cc3ccccc3cc12`, 74.3% (active); that for `Nc1ncncc1C(C1=C(O)COC1=O)C1=C(O)COC1=O`, 8.05%.
Take `CSC1=NNC(SC)=NN1`: the growth inhibition is 59.9%.
Same read-out and setting: the same measure for `Cc1c(Cl)ccc2c1S(=O)(=O)c1cccc(Cl)c1-2`: 20.8%.
On to `[O-][n+]1c2ccc(O)cc2nc2ccc(Cl)cc21`, for which the growth inhibition is 81.9% (active).
On the same count and under the same terms, the result for `COc1ccc2ccc3ccccc3c2c1C=O` reads 49%.
On the same count and under the same terms, the result for `Nc1ccc2c(c1)C(=O)c1cccc(N)c1C2=O` reads 89.8% (active); that for `O=C(c1ccc(Cl)cc1Cl)C(Cl)Cl`, 83.8% (active).
The same measure, in the same setting: the same measure for `COc1cc(C(=O)/C=C/c2ccccc2O)ccc1O`: 93.2% (active).
On to `O=Cc1cccc2ccc3ccccc3c12`, for which the growth inhibition is 99.3% (active).
Consider `O=C(Nc1ccc(Cl)cc1)OCC#CCCl`, for which the growth inhibition was 10.9%.
On to `Cn1ccnc1Oc1ccc(Cl)cc1`, for which the growth inhibition was 81.2% (active).
Same read-out and setting: the same measure for `c1ccc2c(c1)C(=NCCCN1CCCCCC1)c1cccn1-2`: 78.2% (active).
Same read-out and setting: the result for `C/C(=N\O)C1CC2C=C(C#N)C1N(Cc1ccccc1)C2` (stereo not drawn) reads 8.05%; that for `O=[N+]([O-])C(=C(Sc1ccccc1)Sc1ccccc1)C(Cl)=C(Cl)Cl`, 19.6%; that for `CCCCCCCCCC/C=C\C(=O)O`, 78% (active).
Still for that read-out and setting: the same measure for `COc1ccc(N=C2C(=O)Nc3ccc(Br)cc32)cc1`: 13.8%.
As for `COc1ccccc1C(=O)OCC1CCCN2CCCCC12` (stereo not drawn), the growth inhibition is 90.7% (active).
The same measure, in the same setting: the same measure for `CC(C)(Br)C(=O)/C=C/c1ccc(Cl)c(Cl)c1`: 87.4% (active); for `Nc1ccccc1CC(O)C(=O)O` (stereo not drawn): 93% (active); for `CC(=O)N/N=C/C(C)(C)C(C)(C)/C=N/NC(C)=O`: 50.5%.
Still for that read-out and setting: the result for `CN(C)c1nc2sc3c(c2c(=O)o1)CCCC3` reads 68.9%; that for `CC(C)OC(=O)Oc1ccccc1OC(=O)OC(C)C`, 39.3%; that for `Cc1ccc(N)c(S)c1`, 10.4%.
In the case of `O=C(O)c1ccccc1NC(=S)c1ccccc1`, the growth inhibition was 4.25%.
As for `COC(=O)c1ccc(NCC2=CC(=O)C=CC2=O)cc1O`, the growth inhibition was 91% (active).
On the same count and under the same terms, the same measure for `NC(N)=N/N=C\c1c2ccccc2cc2ccccc12`: 17.1%; for `COC(=O)CSSCc1ccc([N+](=O)[O-])cc1`: 97.3% (active); for `CCS(=O)(=O)c1ccc(/C=C/C=N/NC(=S)NCC(C)C)cc1`: 0.25%.
On the same count and under the same terms, the result for `N#CC(C(=O)Nc1ccccc1)C1=C(Cl)C(=O)c2ccccc2C1=O` (stereo not drawn) reads 91.8% (active); that for `C[C@H](CCC(=O)NN)[C@H]1CC[C@H]2[C@@H]3CC[C@@H]4C[C@H](O)CC[C@]4(C)[C@H]3CC[C@]12C`, 60%.
Same read-out and setting: the result for `CC[n+]1ccc2c(C)c3[nH]c4ccc(O)cc4c3c(C)c2c1` reads 81.5% (active).

The same test, now with this note: S. cerevisiae rad50 strain growth inhibition; at 100.0 µM; hits give high values.
On to `CCCc1cc(C(=O)OCC)cc(CCC)c1O`, for which the growth inhibition is 98% (active).
The same measure, in the same setting: the result for `CC(C)[N+]([O-])(CCCNc1c2ccccc2nc2cccc([N+](=O)[O-])c12)C(C)C` reads 96% (active).
Still for that read-out and setting: the result for `COc1cc2c3c(cccc3c1)C(=O)N(CCN(C)C)C2=O` reads 88% (active).
Consider `NC(=O)NN=C(CS)CS`, for which the growth inhibition is 89% (active).
As to `Cc1ccc(NC(=O)/C(Cl)=C(\Cl)C(=O)O)cc1C`, the growth inhibition was 98% (active).
Consider `CCN(CC)CC[n+]1ccc2c(C)c3[nH]c4ccc(O)cc4c3c(C)c2c1`, for which the growth inhibition is 93% (active).
On the same count and under the same terms, the same measure for `CC(CC(C)(C)[N+](C)(C)C)[N+](C)(C)C` (stereo not drawn): 0%; for `COc1ccc(OC)c2cc3ccccc3cc12`: 4%; for `Nc1ncncc1C(C1=C(O)COC1=O)C1=C(O)COC1=O`: 1%.
Same read-out and setting: the result for `CSC1=NNC(SC)=NN1` reads 97% (active); that for `Cc1c(Cl)ccc2c1S(=O)(=O)c1cccc(Cl)c1-2`, -3%.
For `[O-][n+]1c2ccc(O)cc2nc2ccc(Cl)cc21`, the growth inhibition is 84% (active).
For the compound `COc1ccc2ccc3ccccc3c2c1C=O`, the growth inhibition is 79% (active).
On the same count and under the same terms, the result for `Nc1ccc2c(c1)C(=O)c1cccc(N)c1C2=O` reads 93% (active); that for `O=C(c1ccc(Cl)cc1Cl)C(Cl)Cl`, 98% (active).
On the same count and under the same terms, the same measure for `COc1cc(C(=O)/C=C/c2ccccc2O)ccc1O`: 98% (active); for `O=Cc1cccc2ccc3ccccc3c12`: 97% (active); for `O=C(Nc1ccc(Cl)cc1)OCC#CCCl`: 28%.
Still for that read-out and setting: the same measure for `Cn1ccnc1Oc1ccc(Cl)cc1`: 97% (active); for `c1ccc2c(c1)C(=NCCCN1CCCCCC1)c1cccn1-2`: 97% (active); for `C/C(=N\O)C1CC2C=C(C#N)C1N(Cc1ccccc1)C2` (stereo not drawn): 5%.
As for `O=[N+]([O-])C(=C(Sc1ccccc1)Sc1ccccc1)C(Cl)=C(Cl)Cl`, the growth inhibition was 50%.
On to `CCCCCCCCCC/C=C\C(=O)O`, for which the growth inhibition was 97% (active).
Consider `COc1ccc(N=C2C(=O)Nc3ccc(Br)cc32)cc1`, for which the growth inhibition was -5%.
On to `COc1ccccc1C(=O)OCC1CCCN2CCCCC12` (stereo not drawn), for which the growth inhibition was 97% (active).
The same measure, in the same setting: the result for `CC(C)(Br)C(=O)/C=C/c1ccc(Cl)c(Cl)c1` reads 4%.
For `Nc1ccccc1CC(O)C(=O)O` (stereo not drawn), the growth inhibition was 95% (active).
On the same count and under the same terms, the result for `CC(=O)N/N=C/C(C)(C)C(C)(C)/C=N/NC(C)=O` reads 98% (active).
On the same count and under the same terms, the same measure for `CN(C)c1nc2sc3c(c2c(=O)o1)CCCC3`: 45%.
Take `CC(C)OC(=O)Oc1ccccc1OC(=O)OC(C)C`: the growth inhibition was -1%.
On to `Cc1ccc(N)c(S)c1`, for which the growth inhibition is 94% (active).
As for `O=C(O)c1ccccc1NC(=S)c1ccccc1`, the growth inhibition is 83% (active).
Turning to `COC(=O)c1ccc(NCC2=CC(=O)C=CC2=O)cc1O`, the growth inhibition was 93% (active).
Regarding `NC(N)=N/N=C\c1c2ccccc2cc2ccccc12`, the growth inhibition is 94% (active).
In the case of `COC(=O)CSSCc1ccc([N+](=O)[O-])cc1`, the growth inhibition is 97% (active).
The same measure, in the same setting: the same measure for `CCS(=O)(=O)c1ccc(/C=C/C=N/NC(=S)NCC(C)C)cc1`: 5%; for `N#CC(C(=O)Nc1ccccc1)C1=C(Cl)C(=O)c2ccccc2C1=O` (stereo not drawn): 96% (active).
Still for that read-out and setting: the result for `C[C@H](CCC(=O)NN)[C@H]1CC[C@H]2[C@@H]3CC[C@@H]4C[C@H](O)CC[C@]4(C)[C@H]3CC[C@]12C` reads 5%; that for `CC[n+]1ccc2c(C)c3[nH]c4ccc(O)cc4c3c(C)c2c1`, 90% (active).

The values are drawn from PubChem BioAssay (NCI).
